Results as given in PubChem BioAssay.
Values joined by “and” are separate entries in the source; they are usually repeats but may differ in a detail not shown here. Equal entries are not always repeated. Active and inactive are the calls of the source.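 How the source made its calls, unless noted: active means normalized viability below 100% at a tested concentration; inactive means the rest.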

Experiments:
[1] = drug combination growth inhibition, ovarian cancer – cell-based, oncology-focused library, rucaparib conditional, profiling panel (AID 1508598); details: patient-derived ovarian cancer cells, CellTiter-Glo viability, 144 h, stronger effect = lower value
[2] = biological target: NAD(+) hydrolase SARM1 (Homo sapiens) (UniProt Q6SZW1); assay: blocking NAD cleavage by SARM1 SAM-TIR – cell lysate, NAD-Glo luminescence (AID 1508614;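 active means compound whose remaining NAD level is above about 45 nM, limit read from the data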); details: SAM-TIR HEK293T lysate NADase, at 1 µM, stronger effect = higher value
Chain of NAD(+) hydrolase SARM1 (Homo sapiens) (Q6SZW1 whole entry, looked up): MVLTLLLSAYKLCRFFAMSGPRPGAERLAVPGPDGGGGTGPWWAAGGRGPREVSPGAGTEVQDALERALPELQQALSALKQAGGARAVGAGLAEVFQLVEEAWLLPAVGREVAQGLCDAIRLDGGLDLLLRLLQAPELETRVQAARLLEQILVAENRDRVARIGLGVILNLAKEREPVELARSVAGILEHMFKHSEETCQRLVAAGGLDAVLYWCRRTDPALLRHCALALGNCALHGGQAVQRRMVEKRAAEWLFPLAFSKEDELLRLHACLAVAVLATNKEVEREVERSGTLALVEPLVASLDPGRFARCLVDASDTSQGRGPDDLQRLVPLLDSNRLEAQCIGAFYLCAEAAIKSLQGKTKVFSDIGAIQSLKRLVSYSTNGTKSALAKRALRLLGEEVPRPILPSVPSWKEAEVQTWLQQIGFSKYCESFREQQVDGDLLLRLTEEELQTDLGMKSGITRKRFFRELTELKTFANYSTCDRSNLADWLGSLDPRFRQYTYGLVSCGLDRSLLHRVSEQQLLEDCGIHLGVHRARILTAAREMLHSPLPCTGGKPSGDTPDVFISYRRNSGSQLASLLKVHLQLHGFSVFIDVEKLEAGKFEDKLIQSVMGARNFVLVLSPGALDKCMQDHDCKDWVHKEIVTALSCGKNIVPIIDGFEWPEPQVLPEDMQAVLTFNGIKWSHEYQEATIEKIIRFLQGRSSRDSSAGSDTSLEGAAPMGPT

[3] = galactose survival enhancers in mitochondrial complex I cybrids – cell-based, galactose medium, ATP luminescence, primary screen (AID 1645843;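 active means z-score of at least 1.8 in each of two replicates, scored against plate mean and spread of sample wells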;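 further: positive z means more ATP and so rescue of galactose-driven cybrid death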); details: complex I mutant cybrid cells, 72 h, stronger effect = higher value
[4] = system: F380Y; assay: BK channel mutant inhibitors and activators – cell-based, U2OS BacMam, thallium flux, beta subunits, selectivity assay, profiling panel (AID 1259406;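 active means thallium flux through the channel raised or lowered by more than 3 SD from vehicle-only wells, actives on both sides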;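 further: initial slope of Thallos dye fluorescence rise after thallium is added; log ratio against the mean of 0.3% DMSO vehicle wells on the same plate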); details: U2OS BacMam BK variants, at 30 µM
[5] = system: F380Y/beta2Delta; assay: as above; details: U2OS BacMam BK variants, at 30 µM
[6] = biological target: Calcium-activated potassium channel subunit alpha-1 (Homo sapiens) + Leucine-rich repeat-containing protein 26 (Homo sapiens) (UniProt Q12791+Q2I0M4); assay: as above; details: U2OS BacMam BK variants, F380Y/Slo1WT/gamma1, at 30 µM
Chain of Calcium-activated potassium channel subunit alpha-1 (Homo sapiens) + Leucine-rich repeat-containing protein 26 (Homo sapiens) (Q2I0M4 whole entry, looked up, one chain of several): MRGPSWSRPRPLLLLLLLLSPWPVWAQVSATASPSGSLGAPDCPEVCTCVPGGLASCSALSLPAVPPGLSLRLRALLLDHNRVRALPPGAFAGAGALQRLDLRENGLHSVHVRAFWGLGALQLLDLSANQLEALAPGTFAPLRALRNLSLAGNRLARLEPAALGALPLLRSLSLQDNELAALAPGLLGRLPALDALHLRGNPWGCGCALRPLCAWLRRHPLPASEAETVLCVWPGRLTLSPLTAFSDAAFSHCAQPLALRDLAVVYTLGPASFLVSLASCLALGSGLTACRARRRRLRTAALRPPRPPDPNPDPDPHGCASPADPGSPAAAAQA

[7] = system: R275C; assay: as above; details: U2OS BacMam BK variants, at 30 µM
[8] = system: R275C/beta1; assay: as above; details: U2OS BacMam BK variants, at 30 µM
[9] = system: R275C/beta2Delta; assay: as above; details: U2OS BacMam BK variants, at 30 µM
[10] = biological target: 6-phosphogluconate dehydrogenase, decarboxylating (Homo sapiens) (UniProt P52209); assay: inhibition of human phosphogluconate dehydrogenase – biochemical, recombinant enzyme, NADPH absorbance, primary screen (AID 1159550;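 active means at least 20% inhibition of 6-phosphogluconate dehydrogenase activity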); details: recombinant 6PGD, NADPH absorbance 341 nm; at 10 µM; stronger effect = higher value
Chain of 6-phosphogluconate dehydrogenase, decarboxylating (Homo sapiens) (P52209 whole entry, looked up): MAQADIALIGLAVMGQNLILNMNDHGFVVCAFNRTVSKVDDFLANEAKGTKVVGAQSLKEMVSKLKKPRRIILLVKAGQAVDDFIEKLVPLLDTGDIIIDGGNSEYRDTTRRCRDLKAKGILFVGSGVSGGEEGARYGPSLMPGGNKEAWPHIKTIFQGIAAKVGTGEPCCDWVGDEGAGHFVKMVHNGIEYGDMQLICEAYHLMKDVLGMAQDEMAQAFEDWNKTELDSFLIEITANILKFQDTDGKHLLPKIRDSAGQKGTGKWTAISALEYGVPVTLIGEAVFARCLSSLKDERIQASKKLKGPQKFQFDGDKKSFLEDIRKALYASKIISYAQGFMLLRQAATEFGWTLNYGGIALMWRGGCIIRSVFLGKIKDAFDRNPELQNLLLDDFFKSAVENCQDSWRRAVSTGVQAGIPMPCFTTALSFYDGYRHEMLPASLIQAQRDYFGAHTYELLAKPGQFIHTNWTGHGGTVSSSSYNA

[11] = P. berghei load reduction in hepatocytes – cell-based, HepG2, luciferase luminescence, HepG2 viability, primary screen (AID 624349; in the data active means parasite load remaining mostly below about 12%, no sharp cut-off; inactive means mostly above about 10%;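 further: 100% = mean of DMSO negative control wells on the same plate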); details: P. berghei liver stage in HepG2, luciferase luminescence, concentration not given here; parasite load remaining: stronger effect = lower value; viability: measured here: HepG2 viability without parasites
[12] = EMT-state selective cytotoxicity in co-culture – imaging, PC-3E GFP, TEM4-18 mCherry, primary screen (AID 1345086;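 active means compounds killing one labelled cell type while sparing the other, by normalised counts and ratio limits, not self-fluorescent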;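 on all read-outs here: cells exposed to compound for 72 h before imaging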;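 on red/green cell ratio (normalised): normalised mesenchymal count divided by normalised epithelial count so high means epithelial killing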); details: PC-3E GFP / TEM4-18 mCherry co-culture, imaging cell counts, at 1 µM; for red/green cell ratio (normalised): actives lie on both sides, counts scaled to control wells, 1 = unselective
[13] = viability loss with induced miR-34 in A549 – imaging, A549 dox-inducible miR-34, nuclei and caspase counts, primary screen (AID 1347080;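 active means compounds whose cell count with miR-34 switched on is under 0.7 times the count with it off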); details: A549 miR-34 inducible, Hoechst nuclei count, 48 h
[14] = MELAS cybrid and Rieske KO viability enhancers – cell-based, MELAS cybrids, Rieske KO mouse fibroblasts, CellTiter-Glo, primary screen (AID 1508586;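 active means mean z-score across replicates of 1.96 or higher in either the MELAS or the Rieske mutant cell line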;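 further: z relative to plate mean and SD of compound and empty wells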); details: low glucose
[15] = biological target: Mitogen-activated protein kinase 7 (Homo sapiens) (UniProt Q13164); assay: Gal4-ERK5 driven luciferase induction – cell-based, HTS, primary screen (AID 1508626;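 active means luciferase signal above three times the same-plate solvent-only control wells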;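 further: luciferase driven by Gal4-ERK5 fusion binding five Gal4 sites before minimal TATA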); details: HeLa Gal4-ERK5 transactivation, 18 h, at 5 µM, stronger effect = higher value
Chain of Mitogen-activated protein kinase 7 (Homo sapiens) (Q13164 whole entry, looked up, the tested form may be a part): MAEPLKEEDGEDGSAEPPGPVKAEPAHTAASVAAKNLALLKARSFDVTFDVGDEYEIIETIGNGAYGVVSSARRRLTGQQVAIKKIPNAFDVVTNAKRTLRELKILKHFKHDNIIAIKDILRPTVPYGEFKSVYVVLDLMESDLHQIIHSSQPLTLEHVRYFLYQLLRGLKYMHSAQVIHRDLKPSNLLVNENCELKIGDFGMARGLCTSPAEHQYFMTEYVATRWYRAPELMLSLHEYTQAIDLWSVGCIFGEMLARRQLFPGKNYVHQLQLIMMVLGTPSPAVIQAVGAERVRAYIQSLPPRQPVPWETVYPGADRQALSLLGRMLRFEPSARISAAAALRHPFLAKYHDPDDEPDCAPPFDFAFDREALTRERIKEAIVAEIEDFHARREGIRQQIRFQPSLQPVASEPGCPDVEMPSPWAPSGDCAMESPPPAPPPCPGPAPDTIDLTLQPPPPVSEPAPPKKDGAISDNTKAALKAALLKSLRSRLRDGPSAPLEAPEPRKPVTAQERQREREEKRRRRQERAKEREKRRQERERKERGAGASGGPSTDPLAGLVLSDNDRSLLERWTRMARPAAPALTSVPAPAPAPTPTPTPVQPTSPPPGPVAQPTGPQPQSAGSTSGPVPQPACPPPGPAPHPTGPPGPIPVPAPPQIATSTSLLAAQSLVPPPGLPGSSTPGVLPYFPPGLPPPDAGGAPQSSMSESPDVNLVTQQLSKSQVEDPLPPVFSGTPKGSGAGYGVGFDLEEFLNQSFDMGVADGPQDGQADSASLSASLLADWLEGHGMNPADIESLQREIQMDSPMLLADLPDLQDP

[16] = compounds altering viability of human ES cells (AID 493140; call rule not given here;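 further: cells exposed to compounds for four days before counting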); details: human embryonic stem cell survival screen; stronger effect = higher value
[17] = signal quenchers or enhancers, Cy5 substrate/SSB – biochemical, NIH Clinical Collection, E. coli SSB, artefact control for HCV NS3 helicase inhibitor project (AID 743268; call rule not given here); details: Cy5-oligo bound E. coli SSB, fluorescence interference
[18] = system: Hepatitis C virus NS3 helicase; assay: blockers of NS3h binding to DNA – biochemical, fluorescence polarization, NIH Clinical Collection, primary screen (AID 743270; call rule not given here); details: NS3 helicase binding to Cy5-dT15 DNA, stronger effect = higher value, concentration not given here
[19] = biological target: Single-stranded DNA-binding protein (Escherichia coli (strain K12)) (UniProt P0AGE0); assay: SSB-ssDNA binding inhibitors – biochemical, fluorescence polarization, NIH Clinical Collection, counter-screen for HCV NS3 helicase inhibitor project (AID 743271; in the data active means inhibition above about 28%); details: E. coli SSB-DNA binding, stronger effect = higher value, concentration not given here
[20] = compounds distorting NS3 helicase fluorescence signal – biochemical, NIH Clinical Collection, artefact control for HCV NS3 helicase inhibitor project (AID 743272; call rule not given here;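 further: HCV NS3 helicase with a Cy5 labelled single stranded DNA probe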); details: fluorescence interference counterscreen, HCV NS3 helicase assay; stronger effect = lower value
[21] = at 0.0195 µM, OCI-P5x cells, with rucaparib 20 µM, 100% = cells with rucaparib alone
[22] = at 0.0195 µM, OCI-P5x cells, without rucaparib
[23] = at 0.0781 µM, OCI-C5x cells, with rucaparib 10 µM, 100% = cells with rucaparib alone
[24] = at 0.0781 µM, OCI-C5x cells, without rucaparib
[25] = at 0.0781 µM, OCI-P5x cells, with rucaparib 20 µM, 100% = cells with rucaparib alone
[26] = at 0.0781 µM, OCI-P5x cells, without rucaparib
[27] = at 0.313 µM, OCI-C5x cells, with rucaparib 10 µM, 100% = cells with rucaparib alone
[28] = at 0.313 µM, OCI-C5x cells, without rucaparib
[29] = at 0.313 µM, OCI-P5x cells, with rucaparib 20 µM, 100% = cells with rucaparib alone
[30] = at 0.313 µM, OCI-P5x cells, without rucaparib
[31] = at 1.25 µM, OCI-C5x cells, with rucaparib 10 µM, 100% = cells with rucaparib alone
[32] = at 1.25 µM, OCI-C5x cells, without rucaparib
[33] = at 1.25 µM, OCI-P5x cells, with rucaparib 20 µM, 100% = cells with rucaparib alone
[34] = at 1.25 µM, OCI-P5x cells, without rucaparib
[35] = at 5 µM, OCI-C5x cells, with rucaparib 10 µM, 100% = cells with rucaparib alone
[36] = at 5 µM, OCI-C5x cells, without rucaparib
[37] = at 5 µM, OCI-P5x cells, with rucaparib 20 µM, 100% = cells with rucaparib alone
[38] = at 5 µM, OCI-P5x cells, without rucaparib
[39] = measured here: epithelial PC-3E GFP cell survival
[40] = measured here: mesenchymal TEM4-18 mCherry cell survival
[41] = stronger effect = lower value, cell number ratio, induced over uninduced
[42] = measured here: relative caspase fold change +Dox/-Dox
[43] = measured here: total cells with miR-34 induction, stronger effect = lower value
[44] = measured here: total cells without miR-34 induction
[45] = MELAS cybrid survival, CellTiter-Glo 48 h, stronger effect = higher value
[46] = Rieske KO mouse fibroblast survival, CellTiter-Glo 72 h
[47] = at 0.000305 µM, OCI-C5x cells, with rucaparib 10 µM, 100% = cells with rucaparib alone
[48] = at 0.000305 µM, OCI-C5x cells, without rucaparib
[49] = at 0.000305 µM, OCI-P5x cells, with rucaparib 20 µM, 100% = cells with rucaparib alone
[50] = at 0.000305 µM, OCI-P5x cells, without rucaparib
[51] = at 0.00122 µM, OCI-C5x cells, with rucaparib 10 µM, 100% = cells with rucaparib alone
[52] = at 0.00122 µM, OCI-C5x cells, without rucaparib
[53] = at 0.00122 µM, OCI-P5x cells, with rucaparib 20 µM, 100% = cells with rucaparib alone
[54] = at 0.00122 µM, OCI-P5x cells, without rucaparib
[55] = at 0.00488 µM, OCI-C5x cells, with rucaparib 10 µM, 100% = cells with rucaparib alone
[56] = at 0.00488 µM, OCI-C5x cells, without rucaparib
[57] = at 0.00488 µM, OCI-P5x cells, with rucaparib 20 µM, 100% = cells with rucaparib alone
[58] = at 0.00488 µM, OCI-P5x cells, without rucaparib
[59] = at 0.0195 µM, OCI-C5x cells, with rucaparib 10 µM, 100% = cells with rucaparib alone
[60] = at 0.0195 µM, OCI-C5x cells, without rucaparib

CC(C)n1c(/C=C/[C@@H](O)C[C@@H](O)CC(=O)O)c(-c2ccc(F)cc2)c2ccccc21
inactive: remaining NAD [2] 10 nM | z-score [3] -0.215 and -1.78 | log fold change Tl+ flux [4] 0.0848 | log fold change Tl+ flux [5] 0.0465 | log fold change Tl+ flux [7] -0.0365
active: viability [1, 21] 44.2% | viability [1, 22] 53.6% | viability [1, 23] 50.9% | viability [1, 24] 54.7% | viability [1, 25] 21.8% | viability [1, 26] 31% | viability [1, 27] 32.6% | viability [1, 28] 33.3% | viability [1, 29] 8.26% | viability [1, 30] 10.2% | viability [1, 31] 20.2% | viability [1, 32] 22.5% | viability [1, 33] 5.66% | viability [1, 34] 4.09% | viability [1, 35] 7.97% | viability [1, 36] 7.19% | viability [1, 37] 5.66% | viability [1, 38] 4.42% | log fold change Tl+ flux [6] 0.11 | log fold change Tl+ flux [8] 0.145 | log fold change Tl+ flux [9] 0.135

COc1c(-c2ccccc2)oc2c(OC)cccc2c1=O
inactive: inhibition [10] -9.55%

NCCCC(O)(P(=O)(O)O)P(=O)(O)O
0.419 and 4.85 and 1.52: fold change [13, 42]
inactive: parasite load remaining [11] 53.9% and 32.7% | red/green cell ratio (normalised) [12] 1.07 | fold change [13, 41] 1.41 and 0.87 and 0.867 | z-score [14, 45] 0.332 and -1.05 and 0.581 | remaining NAD [2] 10 nM | luciferase signal [15] 144 AU | z-score [3] -2.05 and 0.675
6340 and 13900 and 11300: cell count [13, 44]
0.0856 and -0.0862 and 0.207: z-score [14, 46]
1.08: normalised cell number [12, 40]
8960 and 12100 and 9780: cell count [13, 43]
103% and 67.5%: viability [11]
1: normalised cell number [12, 39]

O=C(O)CCn1c2c(c3ccccc31)C[C@H](NS(=O)(=O)c1ccc(F)cc1)CC2
0.911: fold change [13, 42]
inactive: fold change [13, 41] 0.961
5850: cell count [13, 44]
5630: cell count [13, 43]

CCOc1ccc(C(=O)c2cc(O)c(OC)c(OC)c2O)cc1
inactive: inhibition [10] 0.271%

CC(C)CCCC(C)C1CCC2C3C(=O)C=C4C[C@@H](O)CCC4(C)C3CCC12C (some centres undefined)
inactive: inhibition [10] 12.2%

CCCc1occc(=O)c1/C=C/O
inactive: inhibition [10] -1.45%

CC1(C)CCC2(C(=O)O)C(O)CC3(C)C(=CCC4C5(C)CCC(O)C(C)(C)C5CCC43C)C2C1 (centres undefined)
inactive: inhibition [10] -10.1%

CN(C)c1nc(N(C)C)nc(N(C)C)n1
active: viability [1, 48] 98.3% | viability [1, 49] 95.7% | viability [1, 50] 87% | viability [1, 53] 95.8% | viability [1, 54] 89% | viability [1, 58] 92.4% | viability [1, 22] 96.6% | viability [1, 30] 99.9% | viability [1, 31] 96.8% | viability [1, 32] 67.8% | viability [1, 33] 78.5% | viability [1, 34] 28.8% | viability [1, 36] 97.9% | viability [1, 38] 98.6%
inactive: viability [1, 47] 108% | viability [1, 51] 112% | viability [1, 52] 100% | viability [1, 55] 120% | viability [1, 56] 101% | viability [1, 57] 101% | viability [1, 59] 113% | viability [1, 60] 100% | viability [1, 21] 102% | viability [1, 23] 110% | viability [1, 24] 101% | viability [1, 25] 103% | viability [1, 26] 106% | viability [1, 27] 107% | viability [1, 28] 108% | viability [1, 29] 108% | viability [1, 35] 109% | viability [1, 37] 107%

CCc1ccc(CCOc2ccc(CC3SC(=O)NC3=O)cc2)nc1 (centres undefined)
active: viability [1, 49] 88.4% | viability [1, 50] 95.9% | viability [1, 53] 97.3%
inactive: viability [1, 47] 119% | viability [1, 48] 118% | viability [1, 51] 120% | viability [1, 52] 116% | viability [1, 54] 100% | viability [1, 55] 108% | viability [1, 56] 126% | viability [1, 57] 102% | viability [1, 58] 105% | viability [1, 59] 120% | viability [1, 60] 126% | viability [1, 21] 105% | viability [1, 22] 104% | viability [1, 23] 124% | viability [1, 24] 113% | viability [1, 25] 101% | viability [1, 26] 110% | viability [1, 27] 105% | viability [1, 28] 115% | viability [1, 29] 103% | viability [1, 30] 113% | viability [1, 31] 111% | viability [1, 32] 123% | viability [1, 33] 104% | viability [1, 34] 118% | viability [1, 35] 105% | viability [1, 36] 123% | viability [1, 37] 103% | viability [1, 38] 111%

CC(=O)NC(C(=O)O)C(C)(C)SN=O (centres undefined)
1.04: normalised cell number [12, 39]
1.06: normalised cell number [12, 40]
inactive: inhibition [10] 3.72% | red/green cell ratio (normalised) [12] 1.02

CC1CC[C@@]2(OC1)O[C@H]1CC3C4CC[C@@H]5C[C@@H](O)CC[C@]5(C)C4CC[C@]3(C)[C@H]1[C@@H]2C (some centres undefined)
inactive: inhibition [10] -2.11% | red/green cell ratio (normalised) [12] 1.16
1.2: normalised cell number [12, 40]
1.03: normalised cell number [12, 39]

CN(C)CCC(c1ccc(Cl)cc1)c1ccccn1 (centres undefined)
inactive: survival [16] 24.1 | fluorescence ratio [17] 1.05 | inhibition [18] -1.98% | inhibition [19] -3.95% | fluorescence ratio [20] 1.02 | inhibition [10] 14.7% | red/green cell ratio (normalised) [12] 1.02 | z-score [14, 45] -0.0722 and 0.91 and 0.217 | remaining NAD [2] 10 nM | log fold change Tl+ flux [4] 0.0819 | log fold change Tl+ flux [5] 0.0184 | log fold change Tl+ flux [6] -0.0284 | log fold change Tl+ flux [7] -0.059 | log fold change Tl+ flux [9] 0.0118
0.93: normalised cell number [12, 40]
0.675 and 0.216 and -0.121: z-score [14, 46]
0.91: normalised cell number [12, 39]
active: log fold change Tl+ flux [8] 0.0906
